Screening data deposited in PubChem by several laboratories.
A selection: hits, their analogues and other compounds. The true share with any hit is near 2.3%.
CF NFkB inh = inhibitors of cystic fibrosis induced NF-kB; KKLEB NF-kB-GFP reporter, PAF-induced, GFP fluorescence overnight; inhibition, % at 5 µM; actives 0.86% (n = 360,000); AID 588850;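 active means at least 50% inhibition at 5 µM, scaled per plate between neutral and stimulator controls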;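 further: PAF is a Pseudomonas aeruginosa culture filtrate used as stimulus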
LGR2 antag = inhibitors of bursicon-induced Drosophila LGR2 receptor cAMP signaling. HEK293 LGR2, CRE-luciferase, bursicon-stimulated, 4 h. inhibition, % at 9.99 µM. actives 0.35% (n = 380,000). AID 720647;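 active means drop in luminescence signal, shown as inhibition above about 50% in the replicate tests, limit read from the data, passing the limit was not always enough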;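 further: agonist challenge used bursicon conditioned medium at about half maximal strength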
HIF-2a block = inhibitors of HIF-2a. inhibition, % at 18.8 µM. 786-0 RCC cells HIF-2a reporter, luciferase luminescence, overnight. actives 0.72% (n = 360,000);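 active means inhibition of the luminescence signal of 40% or more relative to plate controls, in a single-dose primary screen at 18.75 µM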
TWEAK-Fn14 inh = TWEAK-Fn14 signaling inhibition. TWEAK-stimulated Fn14 reporter cells, luciferase luminescence, 8 h. inhibition, % at 10 µM. actives 2% (n = 360,000); in the data active means inhibition above about 50%
iPSC survival up = increases survival of single human iPS cells | hiPSC single-cell survival, ATPlite luminescence; 100% = ROCK inhibitor wells, 0% = DMSO | survival enhancement, % at 20 µM | actives 0.044% (n = 360,000) | AID 602274; in the data active means survival enhancement above about 18%;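 further: cells exposed to compounds for 16 hours before the ATP read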
KKLEB tox = CF airway cell cytotoxicity counter-screen; AID 602141; activity change (cytotoxicity), % at 5 µM; actives 0.36% (n = 360,000); KKLEB CF airway cells viability, ATPlite luminescence, overnight; stronger effect = lower value; cells stimulated with P. aeruginosa culture filtrate;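 active means corrected activity change at or below -50% at 5 µM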
Numbers stand for hits.

How did CS(=O)(=O)c1ccc(Sc2nc3ccccc3s2)c([N+](=O)[O-])c1 do in these assays?
CF NFkB inh: 54; HIF-2a block: inactive; TWEAK-Fn14 inh: 99; iPSC survival up: inactive; KKLEB tox: inactive

How did OCCN(CCO)CC(O)COc1ccc(C23CC4CC(CC(C4)C2)C3)cc1 (configuration not stated) do in these assays?
CF NFkB inh: inactive; LGR2 antag: inactive; HIF-2a block: 89; TWEAK-Fn14 inh: 77; iPSC survival up: inactive; KKLEB tox: inactive

How did Cn1c2c(c(=O)n(C)c1=O)C(C(F)(F)F)(C(F)(F)F)N=C(CCC1CCCCC1)N2 do in these assays?
CF NFkB inh: inactive; LGR2 antag: 75; HIF-2a block: inactive; TWEAK-Fn14 inh: 60; iPSC survival up: inactive; KKLEB tox: inactive

What do the screens show for `COc1ccc(/C=N/NC(=O)c2ccc3ccccc3c2)cc1OS(=O)(=O)c1ccc(NC(C)=O)cc1`?
CF NFkB inh: 61; HIF-2a block: inactive; TWEAK-Fn14 inh: 52; iPSC survival up: inactive; KKLEB tox: inactive

Results for CC(=O)Oc1ccccc1N(C(C)=O)S(=O)(=O)c1ccc2ccccc2c1 ?
CF NFkB inh: inactive; LGR2 antag: inactive; HIF-2a block: inactive; TWEAK-Fn14 inh: inactive; iPSC survival up: inactive; KKLEB tox: inactive

How did CC(C)(C)c1ccc(/C=N/N2C(=O)CSC2=S)cc1 do in these assays?
CF NFkB inh: inactive; LGR2 antag: inactive; HIF-2a block: 57; TWEAK-Fn14 inh: 68; iPSC survival up: inactive; KKLEB tox: inactive

How did COc1ccc(NC(=O)c2sc3nc(C)nc(N4CCN(c5ccccn5)CC4)c3c2C)cc1Cl do in these assays?
CF NFkB inh: inactive; LGR2 antag: inactive; HIF-2a block: inactive; TWEAK-Fn14 inh: inactive; iPSC survival up: inactive; KKLEB tox: inactive

What do the screens show for `O=C(OCc1ccccc1)c1ccc(NCc2cc(O)ccc2O)cc1`?
CF NFkB inh: 81.3; LGR2 antag: 54.3; HIF-2a block: 77.8; TWEAK-Fn14 inh: 107.1; iPSC survival up: inactive; KKLEB tox: -55.8

How did CCOc1ccc(-n2nnnc2-c2nc3ccccc3s2)cc1 do in these assays?
CF NFkB inh: 70.1; LGR2 antag: inactive; HIF-2a block: inactive; TWEAK-Fn14 inh: 74.3; iPSC survival up: inactive; KKLEB tox: -70.4

What do the screens show for `O=S(=O)(c1cccc(F)c1)N1CC[C@@H]2[C@H](CO)Nc3ccc(C#Cc4cccc(F)c4)cc3[C@@H]21`?
LGR2 antag: inactive

How did C[C@@H]1CN([C@H](C)CO)C(=O)Cc2cc(NC(=O)CCC(F)(F)F)ccc2O[C@H]1CN(C)S(=O)(=O)c1ccc(Cl)cc1 do in these assays?
LGR2 antag: inactive

What do the screens show for `c1ccc(N=Nc2ccc(C3=NCCO3)cc2)cc1`?
CF NFkB inh: inactive; LGR2 antag: 80.9; HIF-2a block: inactive; TWEAK-Fn14 inh: inactive; iPSC survival up: inactive; KKLEB tox: inactive

What do the screens show for `CCCNC(=O)[C@@H]1[C@@H](CO)[C@@H]2Cn3c(ccc(-c4ccccc4OC)c3=O)[C@H]1N2C(=O)NCCC`?
LGR2 antag: inactive

What do the screens show for `C[C@@H](NC(=O)C[C@@H]1C[C@@H]2c3cc(NS(C)(=O)=O)ccc3O[C@@H]2[C@@H](CO)O1)c1ccccc1`?
LGR2 antag: inactive

What do the screens show for `CCOc1ccc(NC(=O)CN(C)C(=O)c2ccncc2)cc1OCC`?
CF NFkB inh: inactive; LGR2 antag: inactive; HIF-2a block: inactive; TWEAK-Fn14 inh: 68; iPSC survival up: inactive; KKLEB tox: inactive

What do the screens show for `O=C(CSc1ncnc2c1sc1ccccc12)Nc1ccc(Br)cc1`?
CF NFkB inh: inactive; LGR2 antag: inactive; HIF-2a block: inactive; TWEAK-Fn14 inh: inactive; iPSC survival up: inactive; KKLEB tox: -57.3

What do the screens show for `COCCn1c(C)cc(C(=O)COC(=O)c2ccc(-n3nc(C)cc3C)cc2)c1C`?
CF NFkB inh: inactive; HIF-2a block: inactive; TWEAK-Fn14 inh: inactive; iPSC survival up: inactive; KKLEB tox: inactive

How did CC1CCC(NC(=O)COC(=O)c2ccco2)CC1 (configuration not stated) do in these assays?
CF NFkB inh: inactive; LGR2 antag: inactive; HIF-2a block: inactive; TWEAK-Fn14 inh: inactive; iPSC survival up: inactive; KKLEB tox: inactive
